PubChem BioAssay (NCI)
About 83,000 compounds went through this panel and 20% of them were active in at least one assay; those are over-represented in the sample as a whole.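 In brief: 96-well plates, 48 h treatment, single concentration, percent growth endpoint.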 Values without a mark were called inactive. Activity calls are given as the source filed them. The calls were made as follows: active = growth percent below 10; inactive = the rest.

These compounds were tested on MDA-MB-468 breast (assay: NCI-60 one-dose screen, 48 h (100 = growth as untreated, 0 = no growth, -100 = all killed)). Conditions: 10 µM unless noted.

Q: With `CCNC(=O)Oc1ccc(/C(=C(\C)c2ccccc2)c2ccc(OCCN3CCCCC3)cc2)cc1` as the compound, how does the growth read?
A: Its growth is 76.6%.

Q: For `CCSc1nc(-c2ccc(F)cc2)c(C#N)c(=O)[nH]1`, which growth is on record?
A: The growth was 91.4%.

Q: With `Cc1nn(-c2ccccc2)c2nc(CCl)[nH]c(=O)c12` as the compound, how does the growth read?
A: Its growth is 26.6%.

Q: With `CN1CCN(CCCOc2cccc3nc(Nc4ccc(Cl)c(F)c4)ccc23)CC1` as the compound, how does the growth read?
A: Its growth is 33.2%.

Q: Which growth does the source give for `N#Cc1nn(-c2cc(=O)[nH]c3ccc(Br)cc23)c(N)c1C#N` here?
A: Its growth is 106%.

Q: `COc1ccc2c(c1)c(CC(=O)NCCOCCOCC(=O)Nc1ccc(OC)c(C(N)=O)c1O)c(C)n2C(=O)c1ccc(Cl)cc1` was tested. Which growth did it give?
A: The growth was 88.6%.

Q: With `O=C1NC2(Nc3ccccc31)C(=O)Nc1c(Cl)cc(Cl)cc12` (stereo not given) as the compound, how does the growth read?
A: Its growth is 112%.

Q: With `N#CC1=C(N)Oc2c(c(N)nn2-c2ccccc2)C1c1ccc(Cl)cc1Cl` (stereo not given) as the compound, how does the growth read?
A: Its growth is 129%.

Q: For `O=C1NC(=O)C(c2ccccc2)O1` (stereo not given), which growth is on record?
A: The growth was 106%.

Q: How did the growth turn out when `OB(O)c1ccccc1` was run?
A: The growth was 110%.

Q: Which growth does the source give for `O=c1[nH]c2ccc(Br)cc2c2c1C(c1ccc(Cl)cc1)c1c(ncn3nc(-c4ccco4)nc13)O2` (stereo not given) here?
A: The growth was 85.9%.

Q: For `CCS(=O)(=O)CCCl`, which growth is on record?
A: Its growth is 101%.

Q: With `N#C/C(=C\c1ccc(-c2ccc(Br)cc2)o1)c1nc(-c2cccs2)cs1` as the compound, how does the growth read?
A: The growth was 6.37% (active).

Q: How did the growth turn out when `COc1cc(OC)c(C(=O)/C=C/c2ccc(C#N)cc2)c(OC)c1` was run?
A: The growth was -6.07% (active).

Q: For `O=[N+]([O-])/C(=C/C=C/c1ccccc1)c1ccccc1`, which growth is on record?
A: The growth was 2.79% (active).

Q: With `Cc1cccc(C)c1NC(=O)CSC(=S)N1CCN(CCOCCO)CC1` as the compound, how does the growth read?
A: The growth was 127%.

Q: How did the growth turn out when `CCOC(=O)c1nc2c3ccccc3ccn2c1C(=O)OC` was run?
A: Its growth is 92.1%.

Q: For `CCOC(=O)c1[nH]cc2c1CCc1sc(Nc3ccccn3)nc1-2`, which growth is on record?
A: The growth was 46.9%.

Q: How did the growth turn out when `CCN(CC)CCCOC(=O)Nc1ccccc1Cl` was run?
A: Its growth is 107%.

Q: How did the growth turn out when `COc1cc2ncnc(Nc3ccc(C(=O)/C=C/c4ccc(C(F)(F)F)cc4F)cc3)c2cc1OC` was run?
A: The growth was 107%.

Q: For `NC(=O)c1c(Nc2ccccc2)nn2cc(-c3nc4ccccc4s3)c(N)nc12`, which growth is on record?
A: Its growth is 101%.

Q: How did the growth turn out when `COc1ccc2c(c1)c(/C=N/Nc1ccnc3cc(Cl)ccc13)cn2C` was run?
A: The growth was -87.3% (active).

Q: Which growth does the source give for `CCN(CCO)CCNc1ccc(C)c2sc3cc(Cl)ccc3c(=O)c12` here?
A: Its growth is -47.7% (active).

Q: `Cn1cc(-c2ccc3nc(-c4ccc(CC(=O)Nc5cc(C(C)(C)C)no5)cc4)cnc3c2)cn1` was tested. Which growth did it give?
A: Its growth is 14.8% [30 µM].

Q: How did the growth turn out when `Cc1nc2c(O)cccc2cc1CO` was run?
A: Its growth is 95.2%.

Q: `CC1COc2c(N3CCN(C)CC3)c(F)cc3c(=O)c(C(=O)N/N=C/c4cc[nH]c4)cn1c23` (stereo not given) was tested. Which growth did it give?
A: Its growth is -9.35% (active).

Q: `CN(C)CCCN=c1cc2c(=O)n(CCCN(C)C)c(=O)c3c(NCCCN(C)C)cc4c(O)n(CCCN(C)C)c(=O)c1c4c3-2` was tested. Which growth did it give?
A: Its growth is -53.2% (active).

Q: How did the growth turn out when `COc1cc(C2CC(=O)Nc3c2c(C)nn3-c2nc3ccccc3[nH]2)cc2c1OCC(=O)N2` (stereo not given) was run?
A: The growth was 57.1%.

Q: Which growth does the source give for `O=c1oc2ccc(Cl)cc2c(=O)n1-c1ccc(Cl)cc1F` here?
A: Its growth is 2.01% (active).

Q: `COc1cccc(/C=C2\COc3ccc(O)cc3C2=O)c1OC` was tested. Which growth did it give?
A: Its growth is 43.9%.

Q: How did the growth turn out when `Cc1ccc(S(=O)(=O)c2nc(-c3ccc(F)cc3)oc2S(C)(=O)=O)cc1` was run?
A: Its growth is 57.7%.

Q: How did the growth turn out when `COc1ccc(C2=NN(C=O)C(c3ccc(Oc4nc5c(c(=O)n(C)c(=O)n5C)n4C)c(OC)c3)C2)cc1` (stereo not given) was run?
A: The growth was 73.6%.

Q: Which growth does the source give for `C/C(=N\O)c1ccc(NC(=O)CSc2nnc(-c3cc(-c4ccc(S(C)(=O)=O)cc4)nc4ccccc34)n2-c2ccccc2)cc1` here?
A: Its growth is 92.6%.

Q: With `Cl/C(=N\Nc1ccccc1)c1ccccc1` as the compound, how does the growth read?
A: Its growth is 79%.

Q: Which growth does the source give for `Cc1sc2c(c1C)c(=O)nc1c(-c3nc(-c4ccccc4)cs3)n[nH]n12` here?
A: The growth was 116%.

Q: How did the growth turn out when `CCN(CC)c1ccc2cc(C(Nc3ccc(Br)c(C(F)(F)F)c3)c3nnnn3C(C)(C)C)c(=O)oc2c1` (stereo not given) was run?
A: The growth was 118%.

Q: `COc1cc(Cn2cc3c(c2)-c2onc(CN4CCOCC4)c2CC3)cc(OC)c1OC` was tested. Which growth did it give?
A: Its growth is 81.5%.

Q: How did the growth turn out when `COc1ccc(-c2nc(-c3cn(C)c4ncccc34)cs2)cc1` was run?
A: Its growth is -6.3% [100 µM] (active).

Q: How did the growth turn out when `Oc1ccccc1N=Cc1c(O)ccc2ccccc12` was run?
A: The growth was 83.2%.

Q: With `COc1cc2c(cc1OC(C)=O)C(=O)CCCC2` as the compound, how does the growth read?
A: Its growth is 76.8%.
